# Experimental data from the supplement of paper PMC6555819.
# System: PPARg:RXRa (NR concentration 180 nM, RXRa partner concentration 90 nM)
# Experiment: PBM binding z-score (relative to random genomic background probes); higher = stronger binding; sequences stand for … in GC…GCGATTGACAGCGTAGAATGAAGG
# Procedure, shortened: (§1)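 Ligand-free nuclear receptor dimers were bound for 1 h to custom Agilent 4×180K protein-binding microarrays. Detection used antibodies against each partner (one per run). Binding z-scores rest on regression-normalized fluorescence, with random background probes as the reference.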
row,Sequence,PBM binding z-score
1,TCATAAAGGTAAACAGGTGAAAGTCCGTAAGTTA,2.29
2,ATATGTAGGTTACATCCGGTTCATTCAGGCTATG,5.17
3,TCTATTAGTTGACGGGCAACCGACGAGTCCGTTT,0.00282
4,CAGCCAAGGTCAGGGCCAGTATAGGAGGAACGTT,2.73
5,CGTCCAAGGTCAGAGAGGTCAGTCAATGCCGAGT,3.37
6,CGTCCAAGGTCAAAAGTCAGTGAAGAGATGACGG,5.67
7,TAGCATAGGTCATTGGGCCAGTATAGTACGCATC,5.17
8,ATCGAAAGGTCGAAGGTGTGTATACCCACCCGAA,2.6
9,GTACCAAGGTGAATAGGTTGTTGATGAGTAGGCG,0.802
10,TAGCCTAGGTCATTGCGCCAGTATAGTACGCATC,2.25
11,AGTCAAAGTTCACTAGTTAACGTAAGATTCAGCT,5.33
12,CCTAGTTGGTCAGGAGGGCACACACCGGATATGA,0.988
13,TCTTGTAGATCAGCAGGTTCAGAAAGCTGGCCAA,-0.665
14,TCTATTAGTTGAAGGGAAACCGACGAGTCCGTTT,-0.183
15,ACTACCAGGCCAAGTTTGGGTCACTCAAACAAAG,0.43
16,GCTAGCAGGCCATTTGGGTCACTCGATGACGGGC,0.641
17,TCTAGTTGGTCAAAGGTCACACGCTCGAAATGCG,12
18,AGAATGTGGTTATACGTAGATCAGGGAAGAAAGT,0.647
19,CCTTACTGGTCACTGACAGGTTATAGCATTTGGA,0.266
20,TTACCAAGGTGAGCTGAGGTCCTTGATCCAACTC,-0.286

row,Sequence,PBM binding z-score
1,TCATATAGGTATAGGTGAAAGTCGAACGATATGA,1.72
2,ACTAGCAGGCCAAGATTGGGTCACTCAAACAAAG,0.272
3,ATCTCTAGGTCACAAGTTCAGTGAAAGAGAGGAC,6.67
4,GGAACGAGGGCAAGTGGATAGCAGAGTTTGATGG,1.21
5,TGTCAAAGTTCATAGGTAACGTAAGTATCCACAC,7.92
6,GCTATTAGTTGAAACGGCAACCGAATGATTCTCG,0.341
7,CAAACTAGGACAAAGGTCAAAGTCGAGCCAACCA,12.1
8,CCTTACGGGTCCAGGTTATAGCACGGGTGGTACG,0.168
9,CGAACTAGGTCATTGACTGGACAGTGAATAGTAA,7.36
10,TAGCCTAGATCATGCGGGCCAGTATAGTGTCGGC,0.0405
11,TCTGCTAGGTCAGCGATGGTCAGCTAATCTGCTA,0.772
12,ACAGACAGGTGATGTAGGTAACTCAGGCTATCAT,0.673
13,TCTTTTAGATCAAAGGTTAAGAAAGCCGAAGCCT,6.36
14,TCTTGTAGATCAATAGAGGTTAAGAAGGTGCGCT,0.18
15,TCTGCTAGGTCAGTTGGTCACCTAACGAGCTGCC,1.03
16,GTATCAAGGTGAATAGGTCGTTGATGAGTAGGCG,2.43
17,ATCTCTAGGTAACACGTTCAGTGAAAGAGAGGAC,0.99
18,TTACCAAGGTGAAAGGTCGTTCATGCACGCCTTG,8.83
19,ACACGGAGGACAAAGGTCAGAGCTACGCCAGTGA,7.55
20,TCATATAGGTAAACAGGTGACAGTCCGTAAGTTA,2.52

# System: PPARg:RXRa 270nM:90nM, anti-RXR (NR concentration 270 nM, RXRa partner concentration 90 nM)
# Experiment: as above
# Procedure, shortened: as §1
row,Sequence,PBM binding z-score
1,TCATAAAGGTAAACAGGTGAAAGTCCGTAAGTTA,3.47
2,ATATGTAGGTTACATCCGGTTCATTCAGGCTATG,4.39
3,TCTATTAGTTGACGGGCAACCGACGAGTCCGTTT,1.62
4,CAGCCAAGGTCAGGGCCAGTATAGGAGGAACGTT,2.77
5,CGTCCAAGGTCAGAGAGGTCAGTCAATGCCGAGT,4.63
6,CGTCCAAGGTCAAAAGTCAGTGAAGAGATGACGG,5.87
7,TAGCATAGGTCATTGGGCCAGTATAGTACGCATC,5.29
8,ATCGAAAGGTCGAAGGTGTGTATACCCACCCGAA,3.32
9,GTACCAAGGTGAATAGGTTGTTGATGAGTAGGCG,0.714
10,TAGCCTAGGTCATTGCGCCAGTATAGTACGCATC,2.49
11,AGTCAAAGTTCACTAGTTAACGTAAGATTCAGCT,5.73
12,CCTAGTTGGTCAGGAGGGCACACACCGGATATGA,0.912
13,TCTTGTAGATCAGCAGGTTCAGAAAGCTGGCCAA,1.1
14,TCTATTAGTTGAAGGGAAACCGACGAGTCCGTTT,2.13
15,ACTACCAGGCCAAGTTTGGGTCACTCAAACAAAG,0.598
16,GCTAGCAGGCCATTTGGGTCACTCGATGACGGGC,0.713
17,TCTAGTTGGTCAAAGGTCACACGCTCGAAATGCG,10.1
18,AGAATGTGGTTATACGTAGATCAGGGAAGAAAGT,0.356
19,CCTTACTGGTCACTGACAGGTTATAGCATTTGGA,0.384
20,TTACCAAGGTGAGCTGAGGTCCTTGATCCAACTC,0.115

row,Sequence,PBM binding z-score
1,TCATATAGGTATAGGTGAAAGTCGAACGATATGA,2.44
2,ACTAGCAGGCCAAGATTGGGTCACTCAAACAAAG,0.402
3,ATCTCTAGGTCACAAGTTCAGTGAAAGAGAGGAC,5.95
4,GGAACGAGGGCAAGTGGATAGCAGAGTTTGATGG,1.21
5,TGTCAAAGTTCATAGGTAACGTAAGTATCCACAC,7.41
6,GCTATTAGTTGAAACGGCAACCGAATGATTCTCG,-0.00574
7,CAAACTAGGACAAAGGTCAAAGTCGAGCCAACCA,10.6
8,CCTTACGGGTCCAGGTTATAGCACGGGTGGTACG,-0.847
9,CGAACTAGGTCATTGACTGGACAGTGAATAGTAA,6.43
10,TAGCCTAGATCATGCGGGCCAGTATAGTGTCGGC,-0.522
11,TCTGCTAGGTCAGCGATGGTCAGCTAATCTGCTA,1.62
12,ACAGACAGGTGATGTAGGTAACTCAGGCTATCAT,-0.0404
13,TCTTTTAGATCAAAGGTTAAGAAAGCCGAAGCCT,6.92
14,TCTTGTAGATCAATAGAGGTTAAGAAGGTGCGCT,1.52
15,TCTGCTAGGTCAGTTGGTCACCTAACGAGCTGCC,2.1
16,GTATCAAGGTGAATAGGTCGTTGATGAGTAGGCG,2.76
17,ATCTCTAGGTAACACGTTCAGTGAAAGAGAGGAC,1.06
18,TTACCAAGGTGAAAGGTCGTTCATGCACGCCTTG,8.22
19,ACACGGAGGACAAAGGTCAGAGCTACGCCAGTGA,7.26
20,TCATATAGGTAAACAGGTGACAGTCCGTAAGTTA,3.35
